Screens: PubChem, several laboratories
EP2 mod: modulates human prostaglandin E2 receptor EP2 signaling; P43116; EP2-expressing cells, cAMP HTRF FRET, PGE2 co-stimulation; induction, % at 25 µM; 0.83% of 260,000 active;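 active = compounds whose cAMP rise, as percent of the full-agonist control response, exceeds 60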;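 note: rat C6 glioma line stably carrying human EP2 under a CMV promoter; the protocol text gives 20 µM as final concentration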
Target sequence (P43116 whole entry, looked up): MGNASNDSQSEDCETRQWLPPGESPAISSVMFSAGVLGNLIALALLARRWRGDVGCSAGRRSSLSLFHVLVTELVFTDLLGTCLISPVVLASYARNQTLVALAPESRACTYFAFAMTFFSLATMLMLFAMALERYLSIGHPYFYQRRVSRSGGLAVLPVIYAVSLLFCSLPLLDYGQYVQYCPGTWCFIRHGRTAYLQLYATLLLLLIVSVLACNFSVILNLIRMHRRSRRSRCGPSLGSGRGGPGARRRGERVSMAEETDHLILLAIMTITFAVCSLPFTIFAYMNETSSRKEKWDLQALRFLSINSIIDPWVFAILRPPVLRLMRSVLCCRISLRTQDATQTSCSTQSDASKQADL
HSV augment: HSV replication enhancement. maximum fold increase. HSV replication augmentation in cells, fold increase. AID 1956. 0.005% of 220,000 active; in the data active = maximum fold increase above about 1.5; tested in PC3 cells
PGE2 EP2 inh: inhibitors of human EP2 prostaglandin E2 receptor; C6 glioma cells expressing human EP2, cAMP TR-FRET; cells stimulated with saturating PGE2; 0.52% of 260,000 active; P43116; inhibition, % at 25 µM;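 active = percent inhibition above 40 after rounding to a whole number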;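 note: rat C6 glioma host cells with rolipram phosphodiesterase inhibitor present; the protocol text gives 20 µM as final concentration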
p47phox inh: inhibitors of human p47phox binding; p47phox/p22phox peptide binding, fluorescence polarization, 2 h; P14598; AID 1274; 0.53% of 220,000 active; inhibition, % at 24.7 µM;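 active = inhibition above about 30%, limit read from the data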
Target sequence (P14598 whole entry, looked up): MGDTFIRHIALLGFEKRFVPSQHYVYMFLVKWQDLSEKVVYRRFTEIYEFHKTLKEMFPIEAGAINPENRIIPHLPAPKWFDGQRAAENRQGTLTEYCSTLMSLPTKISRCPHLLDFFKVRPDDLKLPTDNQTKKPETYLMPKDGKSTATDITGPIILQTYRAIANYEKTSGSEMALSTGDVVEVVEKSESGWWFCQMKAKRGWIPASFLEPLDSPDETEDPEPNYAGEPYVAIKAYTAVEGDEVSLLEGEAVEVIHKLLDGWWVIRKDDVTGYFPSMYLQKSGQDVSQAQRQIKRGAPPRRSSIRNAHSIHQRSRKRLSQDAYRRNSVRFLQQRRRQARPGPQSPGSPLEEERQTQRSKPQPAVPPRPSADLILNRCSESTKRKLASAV
Wee1 stabilizer: blocks degradation of human Wee1 kinase; P30291; HeLa Luc-Wee1K328M stability, luciferase luminescence; 100% = proteasome inhibitor MG132 effect; reporter increase, % at 5 µM; 1.2% of 220,000 active;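 active = activation above the mean of all tested compounds plus 3 SD, set per screening run, cut at about 8.8% in these data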;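 note: cells exposed to compound for 20 h before luminescence read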
Furin inhibitor: human furin inhibition | P09958 | purified furin, fluorogenic substrate cleavage | inhibition, % at 20 µM or 30 µM | 0.061% of 220,000 active | AID 463115; in the data active = inhibition above about 25%
Large screens that a line does not name were inactive. A selection: hits, their analogues and other compounds. The true share with any hit is near 2.8%.

Cc1cc2ccccc2c[n+]1CC(O)C[n+]1cc2ccccc2cc1C	PGE2 EP2 inh 55 (no result: HSV augment, p47phox inh, Wee1 stabilizer, Furin inhibitor)
O=C(Nc1ccc(Cl)c(C(F)(F)F)c1)c1nc2ncccn2n1	none (no result: HSV augment, p47phox inh, Wee1 stabilizer, Furin inhibitor)
CCOc1ccc(S(=O)(=O)N(CC(=O)N2CCOCC2)c2ccc(F)cc2)cc1	none (no result: HSV augment, p47phox inh, Wee1 stabilizer, Furin inhibitor)
O=C(NCC1(c2ccccc2)CCCC1)C1(c2ccccc2)CCCC1	EP2 mod 62
Cc1cc(C)n(-c2ccc(C(=O)Nc3ccc4c(c3)OCO4)cc2)n1	none
Clc1ccc(-c2cc3ccccc3nc2N2CCCC2)cc1	EP2 mod 63.5
CC1=C(C(=O)Nc2ccc(Br)cc2)C(c2ccccc2O)NC(=S)N1 (centres undefined)	none (no result: HSV augment, p47phox inh, Wee1 stabilizer, Furin inhibitor)
COc1ccc(OC(=O)NCCc2ccccc2)cc1	none
N#CC(C#N)=C1C=C2C=C(N3CCOCC3)CCC2CC1 (centres undefined)	HSV augment inconclusive, p47phox inh 65
COc1ccc(C(=O)COC(=O)c2ccc(OC)c(OC)c2)cc1OC	p47phox inh 96
CN1C(=O)c2ccccc2C(C(=O)O)C1c1cccc([N+](=O)[O-])c1 (centres undefined)	none
COc1cc2c(cc1OC)C(c1ccccc1)N(Cc1cnc(C(C)C)nc1)CC2 (centres undefined)	none (no result: HSV augment, p47phox inh, Wee1 stabilizer, Furin inhibitor)
O=C(O)c1cc(-c2ccco2)nc2ccc(F)cc12	none (no result: HSV augment, p47phox inh, Wee1 stabilizer, Furin inhibitor)
COc1ccc(CC(=O)Nc2nc(-c3cccc([N+](=O)[O-])c3)cs2)cc1	Wee1 stabilizer 10
COc1ccc(S(=O)(=O)N2CCCC2)c(Cl)c1Cl	none
O=C(O)c1cnc(-c2ccccc2)nc1C(F)(F)F	Wee1 stabilizer 11
O=C(O)[C@@H](Br)[C@@H](Br)c1ccccc1[N+](=O)[O-]	PGE2 EP2 inh 41 (no result: HSV augment, p47phox inh, Wee1 stabilizer, Furin inhibitor)
COc1cc(-c2nnc(COC(=O)c3c4c(nc5ccccc35)CCCC4)o2)cc(OC)c1OC	Wee1 stabilizer 10.0
C/C(CCc1oc2ccc(Br)cc2c1-c1ccc(C)o1)=N/O	EP2 mod 63
Cc1ccc(CNC(=O)c2ccc(CN3CCOCC3)cc2)cc1	p47phox inh 37
Cc1c(Cl)cccc1NC(=O)CC1Sc2ccccc2NC1=O (centres undefined)	none
COc1cc2c(cc1CN1CCc3sccc3C1C)OCCO2 (centres undefined)	none (no result: HSV augment, p47phox inh, Wee1 stabilizer, Furin inhibitor)
Cc1ccc(CN2CCN(Cc3ccc(O)cc3)CC2CCO)o1 (centres undefined)	none
CC(=O)Nc1ccc(NC(=O)CN2C(=O)c3ccccc3S2(=O)=O)cc1	none (no result: HSV augment, p47phox inh, Wee1 stabilizer, Furin inhibitor)
O=C(Nc1nc(-c2ccccn2)cs1)c1ccc(Cl)s1	Wee1 stabilizer 10.0
CC(C)N(Cc1nc(-c2ccccc2)no1)S(=O)(=O)c1ccccc1	none
CS(=O)(=O)N(CC(=O)N1CCN(c2ccccc2)CC1)c1cccc(Br)c1	p47phox inh 35
CCN1/C(=C2\SC(=S)N(c3ccccc3)C2=O)Sc2ccccc21	none (no result: HSV augment, p47phox inh, Wee1 stabilizer, Furin inhibitor)
O=C(/C=C/c1ccc2c(c1)OCCCO2)c1ccccc1O	none
O=C(c1ccccc1)N1CCN(c2ncnc3c2cnn3-c2ccccc2)CC1	none
Cc1cc2c(cc3c(=O)n(CC(=O)NC4CCCC4)nc(C)n32)o1	none (no result: HSV augment, p47phox inh, Wee1 stabilizer, Furin inhibitor)
CC(C)C(O)(C#CCN1CCCC1)C(C)C	none (no result: HSV augment, p47phox inh, Wee1 stabilizer, Furin inhibitor)
CCN(CC)C(=O)CSc1nc(-c2ccccc2)ccc1C#N	none
N#CC1=C(N)NC(SCc2ccc(Br)cc2)=C(C#N)C12CCCCC2	Furin inhibitor 30.6 (no result: HSV augment, PGE2 EP2 inh)
COc1ccc(OC)c2[nH]c(C(=O)N3CCn4c(nnc4C4CC4)C3)cc12	none (no result: HSV augment, p47phox inh, Wee1 stabilizer, Furin inhibitor)
Cc1cc(N2CCN(c3ccccc3)CC2)nc(-c2ccccc2)n1	none
O=C(Nc1nc2c(s1)CCc1ccccc1-2)c1cccs1	none
CCOC(=O)Cc1csc(NC(=O)CSc2nnc3c(C)cc4cc(CC)ccc4n23)n1	none (no result: HSV augment, p47phox inh, Wee1 stabilizer, Furin inhibitor)
Cc1ccc(C(C)C)c(OCC(=O)N/N=C/C2CCCCC2)c1	Wee1 stabilizer 9.2
CCc1ccc2[nH]c(=O)c(C(c3nnnn3Cc3ccco3)N3CCC(C)CC3)cc2c1 (centres undefined)	EP2 mod 61
CN(C)CCN1C(=O)CC[C@@]2(C)C1=CC[C@H]1[C@H]2CC[C@@]2(C)[C@H]1CC[C@]2(C)O	PGE2 EP2 inh 50 (no result: HSV augment, p47phox inh, Wee1 stabilizer, Furin inhibitor)
CC(=O)Nc1cc(C(=O)O)ccc1S(=O)(=O)c1ccc(C)cc1	Wee1 stabilizer 9.2
COc1ccc(C=O)cc1OS(=O)(=O)c1ccc(NC(C)=O)cc1	none
CN(C)CCCN1C(=O)C(O)=C(C(=O)c2cc3ccccc3o2)C1c1ccccc1 (centres undefined)	EP2 mod 62 (no result: HSV augment, PGE2 EP2 inh)
Cc1ccc(O)c(C(=O)/C=C/c2ccc3c(c2)OCCCO3)c1	Wee1 stabilizer 9.2
CC(C)CC(NC(N)=O)C(=O)NCCc1ccc(Cl)cc1 (centres undefined)	Wee1 stabilizer 11
O=C(NC1CCCCC1)C1CC(c2ccccc2O)=NO1 (centres undefined)	none (no result: HSV augment, p47phox inh, Wee1 stabilizer, Furin inhibitor)
Cc1ccc(-n2nnc3c(=O)oc4ccccc4c32)cc1	PGE2 EP2 inh 86
O=C1C=C(c2ccccc2)C(=O)N1Nc1ccccc1	PGE2 EP2 inh 84
CC(C)N(CCO)C(=O)C(c1ccccc1)c1ccccc1	Wee1 stabilizer 11
COc1ccc(-c2nn(C)c(=O)[nH]2)cc1	Wee1 stabilizer 10.6
COc1cc2nc(-c3ccc(Br)o3)oc(=O)c2cc1OC	PGE2 EP2 inh 40
Cn1c(=O)c2nc(NCc3ccccc3)cnc2n(C)c1=O	EP2 mod 65 (no result: HSV augment, PGE2 EP2 inh)
CCCn1c(NCCO)nc2ccccc21	none
CC(C)CCNC(=O)C(c1ccco1)N(Cc1ccccc1)C(=O)c1snc(C(N)=O)c1N (centres undefined)	none
